In all, about 8,300 sequences were measured (“log2 fold change of degron read counts, EGFP-low vs EGFP+ sorted cells (limma voom), compound-induced degradation”: median about -1.1, highest 2% from about 3.2 on). What follows is part of a selection rich in the highest values, with near analogues and random picks from the rest.
T1: CRBN, Q96SW2
T1 chain: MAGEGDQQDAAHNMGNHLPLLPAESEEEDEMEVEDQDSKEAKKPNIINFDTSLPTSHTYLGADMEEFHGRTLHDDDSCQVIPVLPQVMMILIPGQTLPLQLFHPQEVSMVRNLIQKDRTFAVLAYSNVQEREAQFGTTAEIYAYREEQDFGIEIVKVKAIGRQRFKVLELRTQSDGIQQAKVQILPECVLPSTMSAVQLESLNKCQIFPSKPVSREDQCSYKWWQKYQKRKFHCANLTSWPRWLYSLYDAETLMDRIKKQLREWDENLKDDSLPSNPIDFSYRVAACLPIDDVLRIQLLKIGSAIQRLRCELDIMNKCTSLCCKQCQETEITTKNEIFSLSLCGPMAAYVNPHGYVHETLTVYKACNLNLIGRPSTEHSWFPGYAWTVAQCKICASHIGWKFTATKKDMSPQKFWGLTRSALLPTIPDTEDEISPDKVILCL


Target: T1, CRBN, Q96SW2
Experiment: log2 fold change of degron read counts, EGFP-low vs EGFP+ sorted cells (limma voom), compound-induced degradation; higher = more compound-induced degradation of the degron-EGFP fusion; degrons are variants of IKZF1/3 zinc finger 2; compound dose not given here
Conditions: Jurkat, 18 h
[1] = compound: compound 19 (5-tert-butyl-thalidomide)
[2] = compound: compound 22 (5-morpholino-thalidomide)
[3] = compound: compound 33 (diphenyl IMiD analogue)
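Further: pooled lentiviral library of zinc finger degron-EGFP fusions in mCherry-positive Jurkat cells, FACS-sorted after compound exposure, with degron abundance counted by next-generation sequencing.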

| Sequence | log2 fold change of degron read counts [1] | log2 fold change of degron read counts [2] | log2 fold change of degron read counts [3] | log2 fold change of degron read counts (compound: thalidomide) |
| --- | --- | --- | --- | --- |
| FTCSVCGHSFTQKGNLLRHIKL [46F_47T_49S_50V_52G_53H_54S_55F_67L_, Q9UKT9] | -2.98 | -3.17 | -2.89 | -2.9 |
| FFCEVCGALFTQKGNLLRHIKL [46F_47F_49E_50V_52G_53A_54L_55F_67L_, Q9UKT9] | 2.55 | 2.63 | 1.79 | 0.407 |
| FWCEVCGADFTQKGNLLRHIKL [46F_47W_49E_50V_52G_53A_54D_55F_67L_, Q9UKT9] | -0.303 | 0.852 | -0.582 | -1.26 |
| FCCEVCGARFTQKGNLLRHIKL [46F_47C_49E_50V_52G_53A_54R_55F_67L_, Q9UKT9] | 3.05 | 3.02 | 1.45 | 2.9 |
| FYCEVCGADFTQKGNLLRHIKL [46F_47Y_49E_50V_52G_53A_54D_55F_67L_, Q9UKT9] | 0.695 | 1.02 | 0.125 | -1.36 |
| FICEVCGARFTQKGNLLRHIKL [46F_47I_49E_50V_52G_53A_54R_55F_67L_, Q9UKT9] | 0.108 | 2.04 | 1.51 | 2.6 |
| FYCEVCGARFTQKGNLLRHIKL [46F_47Y_49E_50V_52G_53A_54R_55F_67L_, Q9UKT9] | 3.84 | 3.8 | 2.26 | 1.95 |
| FFCEVCGARFTQKGNLLRHIKL [46F_47F_49E_50V_52G_53A_54R_55F_67L_, Q9UKT9] | 3.78 | 3.71 | 1.69 | 2.19 |
| FWCEVCGARFTQKGNLLRHIKL [46F_47W_49E_50V_52G_53A_54R_55F_67L_, Q9UKT9] | 3.36 | 3.82 | 1.63 | 1.59 |
| FDCEVCGARFTQKGNLLRHIKL [46F_47D_49E_50V_52G_53A_54R_55F_67L_, Q9UKT9] | 3.09 | 1.52 | 0.571 | 2.08 |
| FWCEVCGALFTQKGNLLRHIKL [46F_47W_49E_50V_52G_53A_54L_55F_67L_, Q9UKT9] | 2.17 | 2.69 | 1.86 | -0.0715 |
| FECEVCGARFTQKGNLLRHIKL [46F_47E_49E_50V_52G_53A_54R_55F_67L_, Q9UKT9] | 1.13 | -0.689 | 1.27 | 3.29 |
| FYCEVCGALFTQKGNLLRHIKL [46F_47Y_49E_50V_52G_53A_54L_55F_67L_, Q9UKT9] | 3.18 | 3.03 | 2.24 | 0.431 |
| FLCEVCGAEFTQKGNLLRHIKL [46F_47L_49E_50V_52G_53A_54E_55F_67L_, Q9UKT9] | 0.493 | -1.2 | 0.235 | 1.01 |
| FYCPICGRSFTQKGNLLRHIKL [46F_47Y_49P_50I_52G_53R_54S_55F_67L_, Q9UKT9] | -1.81 | -2.36 | -1.67 | -2.4 |
| FHCNQCGHYFTQKGNLLRHIKL [46F_47H_49N_50Q_52G_53H_54Y_55F_67L_, Q9UKT9] | -2.17 | -2.71 | -2.16 | -1.62 |
| FYCPICGRMFTQKGNLLRHIKL [46F_47Y_49P_50I_52G_53R_54M_55F_67L_, Q9UKT9] | -0.787 | -1.23 | -0.675 | -1.57 |
| FVCEVCGARFTQKGNLLRHIKL [46F_47V_49E_50V_52G_53A_54R_55F_67L_, Q9UKT9] | 1.35 | 2.78 | 0.984 | 3.25 |
| FACEVCGARFTQKGNLLRHIKL [46F_47A_49E_50V_52G_53A_54R_55F_67L_, Q9UKT9] | 3.91 | 3.03 | -0.415 | 1.17 |
| FNCEVCGARFTQKGNLLRHIKL [46F_47N_49E_50V_52G_53A_54R_55F_67L_, Q9UKT9] | 2.12 | 0.955 | -0.805 | 0.249 |
| FLCEVCGARFTQKGNLLRHIKL [46F_47L_49E_50V_52G_53A_54R_55F_67L_, Q9UKT9] | -0.109 | -1.35 | -0.123 | 2.09 |
| FACEVCGALFTQKGNLLRHIKL [46F_47A_49E_50V_52G_53A_54L_55F_67L_, Q9UKT9] | 1.98 | -0.613 | -0.457 | -1.05 |
| FGCEVCGALFTQKGNLLRHIKL [46F_47G_49E_50V_52G_53A_54L_55F_67L_, Q9UKT9] | 2.18 | 0.893 | 1.4 | -0.493 |
| FACEVCGADFTQKGNLLRHIKL [46F_47A_49E_50V_52G_53A_54D_55F_67L_, Q9UKT9] | 1.11 | -1.42 | -1.53 | -1.97 |
| FMCEVCGARFTQKGNLLRHIKL [46F_47M_49E_50V_52G_53A_54R_55F_67L_, Q9UKT9] | 0.167 | -0.178 | 1.48 | 1.48 |
| FQCEVCGARFTQKGNLLRHIKL [46F_47Q_49E_50V_52G_53A_54R_55F_67L_, Q9UKT9] | -0.109 | 1.95 | 1.42 | 3.71 |
| FKCEVCGARFTQKGNLLRHIKL [46F_47K_49E_50V_52G_53A_54R_55F_67L_, Q9UKT9] | -1.76 | -3.02 | -3.44 | -1.87 |
| FGCEVCGADFTQKGNLLRHIKL [46F_47G_49E_50V_52G_53A_54D_55F_67L_, Q9UKT9] | -1.71 | -2.17 | -0.906 | -1.3 |
| FGCEVCGARFTQKGNLLRHIKL [46F_47G_49E_50V_52G_53A_54R_55F_67L_, Q9UKT9] | 3.86 | 2.74 | -0.6 | 1.27 |

— the supplement of paper PMC12645437, “Orthogonal IMiD-Degron Pairs Induce Selective Protein Degradation in Cells” (ACS Chemical Biology, 2025)
